Hits are enriched below; roughly 11% of the tested compounds scored in any of these assays.
Pf growth 48h: Primary qHTS for delayed death inhibitors of the malarial parasite plastid, 48 hour incubation; hit rate 5.9% among 310,000; Potency, µM (titrated, usually from 28.7 µM), inactives show at the top dose activity change, negative = inhibition, hits mostly inhibitors; P. falciparum luciferase growth in erythrocytes, 48 h
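Growth was read as firefly luciferase luminescence after a 48 h, 37 C, 5% CO2 exposure of compounds to reporter-bearing P. falciparum cultures (0.1% parasitemia, 2% hematocrit final) in Albumax-supplemented RPMI 1640.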
AmpC inh no detg: qHTS Inhibitors of AmpC Beta-Lactamase (assay without detergent) | P00811 | AmpC nitrocefin hydrolysis, absorbance 480 nm, 0.0001% Triton | Potency, µM (series often up to 57.1 µM), for the others: at the top dose activity change, negative = inhibition, usual class: inhibitors | hit rate 0.52% among 330,000 | AID 485341, 2010;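 note: plate controls were no compound for no effect and no enzyme for full effect; nearly all actives have a fitted effect of over 20% in size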
Target sequence (P00811 whole entry, looked up): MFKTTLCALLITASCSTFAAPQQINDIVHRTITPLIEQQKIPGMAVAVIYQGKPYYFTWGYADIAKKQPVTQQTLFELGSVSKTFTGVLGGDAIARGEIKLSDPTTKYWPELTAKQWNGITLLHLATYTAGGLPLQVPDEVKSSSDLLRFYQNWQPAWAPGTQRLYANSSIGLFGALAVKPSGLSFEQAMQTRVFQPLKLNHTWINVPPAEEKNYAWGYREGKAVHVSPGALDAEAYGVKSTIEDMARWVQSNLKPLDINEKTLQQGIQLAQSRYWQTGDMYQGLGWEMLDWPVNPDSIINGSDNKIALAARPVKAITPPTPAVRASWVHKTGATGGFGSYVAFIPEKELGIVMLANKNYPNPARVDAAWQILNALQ
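AmpC (5.3 nM in the dispensed reagent) in 20 mM phosphate pH 7.0 with 0.01% (detergent screen) or 0.0001% Triton X-100 was preincubated with compounds for 15 min at room temperature. Nitrocefin was then added from an 800 uM solution, and hydrolysis was followed at 480 nm.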
AmpC detergent: qHTS Inhibitors of AmpC Beta-Lactamase (assay with detergent); AID 485294, 2010; hit rate 0.041% among 370,000; P00811; Potency, µM (highest dose often 114 µM), without a hit: at the top dose activity change, negative = inhibition, actives largely listed as inhibitors; AmpC hydrolysis of nitrocefin, absorbance 480 nm, 0.01% Triton;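 note: 0% = no-compound wells and -100% = no-enzyme wells; nearly all actives have a fitted effect of over 25% in size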
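20 mM phosphate pH 7.0 + 0.01% (detergent screen) or 0.0001% Triton X-100; 5.3 nM AmpC reagent; cpd preinc 15 min RT; nitrocefin (800 uM stock) to start; A480 q20 s × 4 min; Activity was normalised to no-enzyme and no-compound control wells.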
Pf growth 96h: Primary qHTS for delayed death inhibitors of the malarial parasite plastid, 96 hour incubation | P. falciparum luciferase reporter growth, 96 h | Potency, µM (top dose mostly 28.7 µM), without a hit: at the top dose activity change, negative = inhibition, usual class: inhibitors | hit rate 6.9% among 320,000
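Cell-based qHTS: luciferase-tagged P. falciparum in erythrocytes (2% hematocrit, 0.05% parasitemia final) incubated with compounds for 96 hours, 37 C, 5% CO2; luciferase detection reagent then added and luminescence measured.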
HCV inh: qHTS Assay for Inhibitors of Hepatitis C Virus (HCV) | Huh7.5.1 HCVcc-Cre infection, luciferase reporter, 44 h | Potency, µM (highest dose often 41.8 µM), without a hit: at the highest dose activity change, negative = inhibition, usual class: inhibitors | hit rate 3.4% among 340,000
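HCVcc-Cre virus at an moi near 0.5 was added right after compound to cells cultured 4 h from seeding (1,000 cells/well). Luciferase activity was determined 44 h later, 15 min after substrate addition at RT.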
AMA1 RON2 block: qHTS for Inhibitors of AMA1-RON; Towards Development of Antimalarial Drug Lead: Primary Screen; Plasmodium falciparum AMA1 (3D7) - RON2 peptide interaction; AlphaScreen AMA1-biotinylated RON2 peptide binding; Potency, µM (doses to about 58.2 µM), for the others: at the top dose activity change, negative = inhibition, most hits filed as inhibitors; hit rate 0.2% among 360,000;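 note: 0% = vehicle wells and -100% = peptide control; nearly all actives have a fitted effect of over 45% in size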
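AMA1 (3D7) with his tag at 25 nM final met compounds first, then biotinylated RON2 peptide at 25 nM; detection used donor plus acceptor beads, 10 µg/mL apiece, read by AlphaScreen after 30 min at room temperature.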
* marks the source's active call; other numbers are inactive results; ? = inconclusive; / = not tested or not shown; [ ] = dose if it differs, or a comment. Calls come from the whole dose curve; as a rule, active = well fitted curve in the direction sought with a large enough effect; inconclusive = small, poorly fitted or top-dose-only effect, or another doubt; inactive = no such curve, though single readings can be large; an effect the other way counts as inactive or inconclusive. Unless noted, % is set by controls: 0 for no effect and ±100 for the full control effect; potency is the fitted concentration of half-maximal effect.

SMILES | Pf growth 48h | AmpC inh no detg | AmpC detergent | Pf growth 96h | HCV inh | AMA1 RON2 block
Cc1noc(C)c1C(=O)Nc1nc(-c2ccccc2Cl)cs1 | 62.3% | -17.2% | -12.6% | 89.4% | ? | 1.7%
CCc1ccc(CN(Cc2cn[nH]c2-c2ccc(OC)cc2)C(=O)Nc2ccc(Br)cc2)cc1 | / | / | 22.0% | / | / | /
O=C(C1CCCCC1)N(Cc1cccnc1)c1nc2c(F)cc(F)cc2s1 | / | / | 5.2% | / | / | /
Cc1cccc(C(=O)Nc2nc(-c3ccc(Br)cc3)ns2)c1 | / | / | 16.6% | / | / | /
O=C(Nc1ccc(S(=O)(=O)Nc2ncccn2)cc1)c1ccc(Br)cc1 | / | / | / | / | / | -7.6%
Cc1ccc(Cl)c(NC(=O)COC(=O)c2ccccc2C(=O)c2ccc(Cl)c([N+](=O)[O-])c2)c1Cl | -28.9% | 20µM* | 0.5% | -23.5% | ? | -0.2%
COc1ccc(C(=O)Nc2ccc(S(=O)(=O)N(C)c3ccccc3)cc2)cc1 | / | / | / | / | 12.6µM* | 4.9%
COc1ccc2c(c1)CC(C(=O)NCCCN1CCN(c3cccc(Cl)c3)CC1)CO2 (stereo unspecified) | / | / | -3.1% | / | / | /
O=C(Nc1cc(-c2nc3cc(Cl)ccc3o2)ccc1Cl)c1cc2ccccc2o1 | / | / | 0.5% | / | / | /
CCCCCCN1C=CC(=C/C=C(\C#N)C(=O)OCC)C=C1 | 10.4µM* | -11.3% | 4.7% | 13.1µM* | ? | -6.1%
CC(C)c1ccc(CN(C)C(=O)c2ccc(S(=O)(=O)NCc3ccco3)cc2)cc1 | 9.4% | 15.6% | 0.5% | ? | 6.31µM* | -2.1%
CCNc1nc(NC(C)C)nc(N(C#N)C(C)C(=O)N(C)C)n1 (stereo unspecified) | ? | 9.9% | -11.6% | ? | 1.4% | 0.0%
Cc1ccc(S(=O)(=O)/N=C2\C=C(Nc3cccc(C(=O)O)c3)C(=O)c3ccccc32)c(C)c1 | 1.65µM* | -11.2% | 3.6% | 19.3% | 10.5% | ?
CCOc1ccc(CC(=O)C2=C(N3CCOCC3)CC(C)(C)CC2=O)cc1OCC | -14.1% | -15.7% | 6.6% | 6.57µM* | 21.0% | -3.2%
COc1cc(NC(=O)c2cc3c(Cl)nc4ccccc4c3s2)cc(OC)c1OC | 0.828µM* | ? | -2.1% | ? | ? | 26.6%
CCOC(=O)c1cc2c(=O)n3ccccc3nc2n(CCCOC)c1=NC(C)=O | -12.6% | 12.0% | -15.2% | 10.4µM* | ? | 11.5%
COc1cc(C(O)c2nc(-c3cc(F)cc(F)c3)cs2)ccc1F (stereo unspecified) | / | / | / | / | / | 5.1%
COc1ccc(CC(=O)NNC(=O)c2nn(Cc3ccccc3)c(=O)c3ccccc23)cc1OC | 3.29µM* | 16.8% | 1.3% | ? | -2.9% | 79.0%
O=C(c1cnn(-c2ccc(F)cc2)c1-n1cccc1)N1CCN(c2ccccc2)CC1 | / | / | -3.5% | / | / | /
CCOC(=O)N1CCC(NC(=O)c2ccc3c(c2)sc2nc(-c4ccccc4)cn23)CC1 | 1.31µM* | 20.3% | 1.1% | -19.7% | ? | 0.0%
COc1ccc(OC)c(NC(=O)Cn2cc(C(=O)c3ccc(Cl)cc3)c(=O)c3cc(OC)ccc32)c1 | / | / | 3.4% | / | / | /
COc1ccc(/C=N/Nc2cc(C)nc3c(C)cccc23)cc1 | ? | -10.9% | 7.2% | -17.5% | 12.6µM* | -11.9%
Cc1cc(C)n2c(Nc3ccc4c(c3)OCCO4)c(-c3ccc(F)cc3)nc2n1 | / | / | / | / | / | -12.5%
Cc1ccc(Cl)cc1NC(=O)c1cc2c(=O)n3cccc(C)c3nc2n1C | / | / | 18.4% | / | / | /
CCOc1ccccc1NC(=O)C(c1ccccc1)N1Cc2ccccc2C1=O (stereo unspecified) | / | / | 18.0% | / | / | /
SMILES | Pf growth 48h | AmpC inh no detg | AmpC detergent | Pf growth 96h | HCV inh | AMA1 RON2 block
CC(C)OC(=O)CSc1nnc(-c2cnccn2)n1C | 3.7% | -14.5% | -6.9% | 10.4µM* | 13.9% | -8.9%
COc1cccc(CNCc2ccc(OC)cc2OC)c1 | 0.4% | -15.3% | -4.5% | 0.0% | -6.0% | -19.6%
CCCS(=O)(=O)N1CCN(S(=O)(=O)c2ccccc2[N+](=O)[O-])CC1 | 7.8% | -8.3% | 0.2% | ? | -2.6% | -15.4%
O=C(CN1CCN(C(=O)c2ccco2)CC1)Nc1ccc(Cl)c(S(=O)(=O)N2CCOCC2)c1 | 11.7µM* | 37.6% | 0.0% | -82.8% | -9.8% | -4.0%
CCOc1ccc(-n2c(=O)c3c(C)c(C)sc3n(CC(=O)N3CCC(C)CC3)c2=O)cc1 | / | / | 19.6% | / | / | /
Cc1ccccc1NC(=O)N1C2CCCC1CC(NC(=O)C1CC1)C2 (stereo unspecified) | -0.2% | -15.4% | -9.5% | 9.28µM* | 6.5% | -6.2%
CN(C)S(=O)(=O)c1ccc2c(c1)nnn2CCNC(=O)Nc1ccc(Cl)cc1 | / | / | 5.7% | / | / | /
CCOc1ccc(CCNC(=O)C2CCCN(S(=O)(=O)N(C)c3ccc(F)cc3)C2)cc1 (stereo unspecified) | / | / | -4.3% | / | / | /
Cc1ccc(N2CC(NC(=O)c3ccccc3C(F)(F)F)CC2=O)cc1C (stereo unspecified) | / | / | -1.6% | / | / | /
Cc1nn(CCCC(=O)NCc2ccccc2)c(=O)c2nccn12 | 8.6% | -4.3% | ? | 1.04µM* | 8.3% | -0.7%
CN(C(=O)CCN1C(=O)/C(=C/c2ccc(F)cc2)SC1=S)C1CCS(=O)(=O)C1 (stereo unspecified) | / | / | / | / | / | 14.5%
Cc1ccc(CSC2=Nc3ccccc3C3=NC(CC(=O)NCc4cccs4)C(=O)N23)cc1 (stereo unspecified) | / | / | 3.8% | / | / | /
Cc1ccc2c(c1)C(=O)N1[C@H]3c4cc(Br)ccc4OC[C@@H]3[C@H](c3ccccc3)[C@]1(C)C(=O)N2 | / | -27.3% | / | / | ? | -4.5%
Cc1ccc(CN(C(=O)c2ccccc2)c2ccccn2)o1 | / | / | 8.9% | / | / | /
COc1ccc(NC(=O)CSc2nc3nc(C)c(Cc4ccccc4)c(C)n3n2)cc1OC | / | / | 6.0% | / | / | /
COc1ccc(C(=O)NCc2cccs2)cc1S(=O)(=O)N1CCOCC1 | ? | 13.6% | -7.4% | 4.15µM* | 15.2% | -19.4%
Brc1ccc(C2C3=C(Nc4ncnn42)c2ccccc2OC3c2ccncc2)cc1 (stereo unspecified) | 13.1µM* | -8.9% | 0.1% | / | -28.7% | 0.3%
O=C(CN1CCN(Cc2ccccc2Cl)C1=O)NCc1ccccc1Cl | / | / | 8.5% | / | / | /
CCOc1cccc(C2C(C(=O)c3ccco3)=C(O)C(=O)N2Cc2ccncc2)c1 (stereo unspecified) | 5.1% | -17.6% | ? | 2.62µM* | ? | 36.0%

Compound activity (PubChem BioAssay)
